Only some compounds are listed: those with a hit (about 2.8% of all), similar ones and a draw of the others.
POLI inh: DNA polymerase iota (human) inhibition; Pol iota fluorescent replication assay, 10 min; Potency, µM (titrated, usually from 115 µM), for inactives: at the top dose activity, negative = inhibition, hits mostly inhibitors; 390,000 compounds, 1% hits; note: potency is the fitted concentration of half-maximal effect
Target sequence (Q9UNA4 whole entry, looked up): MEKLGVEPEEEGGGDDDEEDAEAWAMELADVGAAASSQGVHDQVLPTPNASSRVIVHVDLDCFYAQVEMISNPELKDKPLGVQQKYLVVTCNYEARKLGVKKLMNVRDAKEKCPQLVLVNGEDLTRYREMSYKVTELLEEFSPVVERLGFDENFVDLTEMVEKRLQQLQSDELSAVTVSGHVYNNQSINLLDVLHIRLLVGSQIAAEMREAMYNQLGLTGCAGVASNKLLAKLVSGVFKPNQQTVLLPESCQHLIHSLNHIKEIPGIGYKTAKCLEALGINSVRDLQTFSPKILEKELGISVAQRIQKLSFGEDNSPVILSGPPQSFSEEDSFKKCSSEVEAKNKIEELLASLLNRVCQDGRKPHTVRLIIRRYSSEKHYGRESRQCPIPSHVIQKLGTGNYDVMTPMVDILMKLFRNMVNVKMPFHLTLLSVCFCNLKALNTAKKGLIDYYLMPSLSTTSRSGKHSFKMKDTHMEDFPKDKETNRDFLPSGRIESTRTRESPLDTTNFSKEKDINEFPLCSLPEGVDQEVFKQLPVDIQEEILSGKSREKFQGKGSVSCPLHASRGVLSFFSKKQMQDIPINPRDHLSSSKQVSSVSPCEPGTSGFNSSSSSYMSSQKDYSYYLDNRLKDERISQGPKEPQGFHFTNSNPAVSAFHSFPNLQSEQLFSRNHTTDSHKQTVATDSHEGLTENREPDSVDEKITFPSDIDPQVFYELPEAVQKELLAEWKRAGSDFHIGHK
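Pol iota at 10 nM preincubated 15 min with compounds at room temperature; reaction started with fluorescent substrate, 50 nM final. Fluorescence read kinetically at 0 and 10 min; buffer-only wells as negative control.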
Pol eta inh: blocks human DNA polymerase eta activity. Q9Y253. recombinant Pol eta, fluorescent DNA replication assay. Potency, µM (top dose mostly 114 µM), for the others: at the highest dose activity change, negative = inhibition, actives largely listed as inhibitors. 390,000 compounds, 1.2% hits. AID 588591; note: potency is the fitted concentration of half-maximal effect; % is set by controls: 0 for no effect and ±100 for the full control effect
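Pol eta at 10 nM preincubated with compounds 15 min at room temperature; reaction started with fluorescent substrate (50 nM final) and read kinetically at 0 and 10 min.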
Pol kappa inh: blocks human DNA polymerase kappa activity | Q9UBT6 | purified Pol kappa, fluorescent DNA synthesis assay, 10 min | Potency, µM (top dose mostly 107 µM), for inactives: top-dose activity, negative = inhibition, hits mostly inhibitors | 400,000 compounds, 0.53% hits | AID 588579; note: potency is the fitted concentration of half-maximal effect; % is set by controls: 0 for no effect and ±100 for the full control effect
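Pol kappa 10 nM + cpd, 15 min RT; start w/ substrate 50 nM final; fluorescence kinetic read, 0 and 10 min. Neg ctrl: buffer, no enzyme.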
POLB inh: inhibitors of human DNA polymerase beta. Potency, µM (highest dose often 114 µM), inactives show at the top dose activity change, negative = inhibition, actives largely listed as inhibitors. 340,000 compounds, 1.3% hits. P06746. AID 485314. Pol beta primer extension/strand displacement, fluorescence kinetic; note: potency is the fitted concentration of half-maximal effect; % is set by controls: 0 for no effect and ±100 for the full control effect
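Reaction started by 50 nM substrate onto compound-treated Pol beta (10 nM, 15 min preincubation, room temperature); plates read at 0 min and 10 min. Normalized concentration-effect data fitted by four-parameter Hill equation.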
PI5P4Ka inh: blocks human PI5P4K alpha kinase activity; PI5P4Kalpha enzyme, ADP-Glo luminescence, 60 min; hits give low values; max response, %; 330,000 compounds, 1.2% hits; AID 652105; active = max response of -50% or lower; inconclusive = between -30% and -50%; inactive = -30% or higher; note: value at the top dose of about 77 µM; % is set by controls: 0 for no effect and ±100 for the full control effect
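ADP-Glo luminescence end-point after a 60 min room-temperature kinase reaction. PI5P4Kalpha and substrate in HEPES pH 7.4 buffer with EGTA, 0.1% CHAPS and 5% DMSO; ATP at 5 microM final.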
WRN helicase inh: WRN helicase (human) inhibition; Potency, µM (top dose mostly 114 µM), without a hit: top-dose activity change, negative = inhibition, most hits filed as inhibitors; 360,000 compounds, 0.46% hits; WRN helicase unwinding, fluorescent forked duplex, kinetic; Q14191; note: potency is the fitted concentration of half-maximal effect; % is set by controls: 0 for no effect and ±100 for the full control effect; nearly all actives have a fitted effect of over 55% in size
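WRN at 20 nM final preincubated with compound 15 min at room temperature; reaction started with 100 nM fluorophore/quencher forked duplex oligonucleotide and 2 mM ATP final. Unwinding followed kinetically by red fluorescence (ex 525, em 598 nm).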
Starred values were filed as active, the others as inactive; ? = inconclusive; · = not tested or not shown; ! = a repeat was not active; [ ] = dose if it differs, or a comment. Unless noted, calls come from the whole dose curve; as a rule, active = well fitted curve in the direction sought with a large enough effect; inconclusive = small, poorly fitted or top-dose-only effect, or another doubt; inactive = no such curve, though single readings can be large; an effect the other way counts as inactive or inconclusive.

SMILES | POLI inh | Pol eta inh | Pol kappa inh | POLB inh | PI5P4Ka inh | WRN helicase inh
COc1cccc(-c2cc(NCc3cnc(C)cn3)ncn2)c1 | · | · | 8.6%[60.1 µM] | · | · | ·
O=C(NCc1ccccc1F)C1CC(=O)N(Cc2ccco2)C1 (stereo unspecified) | · | -4.7% | · | · | 5.2 | -4.4%
C=CCNC(=O)[C@@H]1CSC2c3ccc(OC)c(OC)c3C(=O)N21 (stereo partly specified) | 39.8µM* | ? | -5.5% | -17.2% | 2.4 | -8.0%
O=C(NCCc1cccs1)Nc1ccc2nc([C@@H]3O[C@H](CO)[C@@H](O)[C@H]3O)[nH]c2c1 | · | · | · | · | -0.7 | 6.9%[57.1 µM]
COc1ccc(C2CC(c3cccs3)=NN2C(=O)CSc2nc(=O)n3ccc(C)cc3n2)cc1 (stereo unspecified) | 22.4µM* | ? | -25.1% | · | ? | -3.9%[11.6 µM]
C#CCOCCOCCOCCNc1nc(N2CCN(C(=O)CCCCCCCCCCNC(=O)[C@H](CCCCN)n3cc(C)nn3)CC2)nc(N2CCN(C(=O)CCCCCCCCCCNC(=O)[C@H](CCCN=C(N)N)n3cc(C[C@@H](C)CC)nn3)CC2)n1 | ? | ? | ? | · | -51.2* | 44.7µM*
Cc1ccc(-c2cc(C(=O)Nc3ccccc3C(N)=O)c3ccccc3n2)o1 | ? | 50.1µM* | -20.3% | · | -20.1 | ?
CN(c1ccccc1)S(=O)(=O)c1ccc(Cl)c(C(=O)Nc2ccccc2N2CCOCC2)c1 | 17.5% | -18.4% | -7.5% | · | 14.9 | -8.2%
Cc1ccc2scc(N3CCCCC3C)c(=O)c2c1 (stereo unspecified) | 15.0% | -15.2% | -5.8%[60.1 µM] | -0.9% | · | ·
O=C1C[C@H]2C=CCc3cccc(c32)CN1Cc1ccc(Cl)cc1 | 8.9% | · | -13.4% | · | · | ·
O=C(COc1ccccc1Cl)Nc1ccc(C(=O)O)cc1NC(=O)COc1ccccc1Cl | ? | 0.5% | -17.0% | ? | -64.3* | -27.0%
COC(=O)c1ccc(COc2ccc3c(C)c(C)c(=O)oc3c2)o1 | ? | -15.2% | -6.0% | 56.2µM* | · | -5.9%
Cc1cccc(Cn2cnc3c(cnn3C(C)(C)C)c2=O)c1F | -0.2% | · | 1.9% | · | · | ·
Cc1cccc(OCc2nn[nH]n2)c1C | ? | -2.6% | -6.2% | -13.1% | 0.4 | 7.7%
Cc1cc(C)n2c(=O)c3ccc(Cl)cc3nc2c1C#N | 64.8% | -5.6% | -1.8% | -11.4% | -6.0 | -6.0%
CCOC(=O)c1cc(-c2ccc(OC)cc2)nn1-c1ccc(C(=O)O)cc1 | -19.8% | -5.6% | -6.8% | 3.3% | -12.4 | 7.3%
O=C(CSc1ccc(-c2ccco2)nn1)c1ccc(F)cc1 | 14.1µM* | ? | 31.6µM* | ? | -68.6* | 44.7µM*
O=C(NCc1ccco1)c1c(F)c(F)c(F)c(C(=O)NCc2ccco2)c1F | -17.2% | 44.7µM* | ? | ? | -29.8 | -33.2%
Cc1cccc(N2CC(C(=O)Nc3nnc(SCC(=O)Nc4nccs4)s3)CC2=O)c1 (stereo unspecified) | -9.2% | ? | -26.2% | ? | ? | -16.1%[57.1 µM]
Oc1ccc(-c2csc(Nc3cccc4ccccc34)n2)cc1O | 14.1µM* | 15.8µM* | 50.1µM* | ? | -54.7* | -13.5%[11.6 µM]
NS(=O)(=O)c1ccc(CCNC(=O)CSc2ccc([N+](=O)[O-])cc2)cc1 | 58.5% | -21.2% | -0.8% | 32.8% | -2.0 | 2.2%
COc1cc(-c2nc(Cn3nnc(C(=O)Nc4ccccc4C)c3C)c(C)o2)cc(OC)c1OC | -1.0% | -6.8% | -4.8% | -24.2% | · | ·
CCOc1ccccc1NC(=O)Nc1ccc2nc(N3CCN(C)CC3)cc(C)c2c1 | 15.3% | ? | -8.6% | ? | · | ·
Cc1ncc(CO)c2c1Oc1nc(-c3ccc(F)cc3)nc(SCc3ccc(F)cc3Cl)c1C2 | 11.4% | -8.6% | -28.5% | 50.1µM* | · | ·
O=C(O)c1cc(=O)c2c3nc4ccccc4oc-3cc(=O)c2[nH]1 | ? | · | 10µM* | · | · | ·
SMILES | POLI inh | Pol eta inh | Pol kappa inh | POLB inh | PI5P4Ka inh | WRN helicase inh
Cc1cc(C)nc(S/C=C/C(=O)c2ccccc2F)n1 | 4.47µM* | -4.2% | -15.6% | -11.2% | 2.2 | ?
C#CCOCCOCCOCCNc1nc(N2CCN(C(=O)[C@H](Cc3cc4ccccc4[nH]3)n3cc([C@@H](N)C(C)CC)nn3)CC2)nc(N2CCN(C(=O)[C@H](Cc3cc4ccccc4[nH]3)n3cc([C@@H](N)Cc4ccc(O)cc4)nn3)CC2)n1 (stereo partly specified) | · | · | · | 82.7% | · | ·
CCC(C)(C)NS(=O)(=O)c1cc(CN2C(=O)c3cccnc3C2=O)ccc1OC | -5.2% | -2.0% | -12.8% | -8.9% | -2.2 | -8.9%
CCc1ccc(-c2nc3c(c(SCc4ccc(F)cc4)n2)Cc2c(CO)cnc(C)c2O3)cc1 | 24.9% | -15.4% | -0.8% | 15.6% | · | ·
COC1=CC(=O)C=C(OC)C1=O | ? | -12.4% | -7.4% | · | -50.9* | 44.7µM*
Cc1cccc2c(C(O)c3cn(C)c4ccccc34)c[nH]c12 (stereo unspecified) | 33.4% | · | -12.5% | · | · | ·
CCCN(CCC)c1ccc(/C=C/c2ccnc3ccccc23)cc1 | 24.4% | · | -1.3% | · | · | ·
Cc1cc(=O)cc(C)n1-c1ccc(Br)cc1 | 44.1% | -16.1% | 4.2% | -12.9% | 13.4 | 15.8µM*
Cc1ncc(CO)c2c1Oc1nc(-c3ccccc3)nc(SCC(=O)Nc3cccc(C(F)(F)F)c3)c1C2 | -14.5% | ? | -3.6% | 35.5µM* | · | ·
NC(=O)c1ccsc1NC(=O)COC(=O)CNC(=O)c1ccc(Cl)cc1 | -19.9% | -13.0% | -23.0% | · | -11.0 | -7.9%
Cc1nc(-c2ccc(C(=O)Nc3cccc(Br)c3)cc2)cs1 | ? | -17.2% | -13.4% | 31.6µM* | 4.7 | -13.1%
O=C(N/N=C/c1ccncc1)c1ccc(NC(=O)c2cccc(Cl)c2)cc1 | ? | ? | ? | 8.91µM* | -0.8 | -35.3%
CC(=O)c1ccc(NC(=O)CSc2ccc(-c3sc(C)nc3C)nn2)cc1 | ? | -7.1% | -17.9% | 20µM* | -9.5 | 1.7%
CNC(=O)COC(=O)c1c2c(nc3ccccc13)CCC2 | 8.91µM* | 25.1µM* | ? | 20µM* | ? | -17.2%[57.1 µM]
Cc1ccc(C)n1-c1ccccc1N1CCCCC1 | 102.7% | -14.7% | -1.7% | 31.5% | 6.1 | -12.9%
COc1ccc(CNC(=O)C[C@H]2C[C@H](C(=O)N3CCCCC3)[C@@]3(C)c4[nH]c5cc(-c6ccco6)ccc5c4CCN3C2=O)cc1OC | 39.8µM* | -15.5% | ? | · | -29.4 | -1.1%
CCc1nn(CC(=O)Nc2ccc(N(CC)CC)cc2C)c(=O)c2cc3sccc3n12 | ? | 1.1% | 9.6% | 37.9% | · | ·
COc1ccccc1C(=O)NNC(=O)c1ccc(Br)cc1 | 53.6% | -15.1% | 2.0% | 20.8% | -2.3 | -9.5%
COc1ccc(-c2nc3sc(CCNC(=O)C(=O)Nc4c(C)cccc4C)c(C)n3n2)cc1 | -18.9% | 8.5% | 0.7%[60.1 µM] | 3.4% | · | ·
Cc1ccc2cc3cc(C(=O)NCc4ccco4)oc3nc2c1 | ? | ? | ? | 79.4µM* | -7.6 | ?
COc1ccc(C(=O)CSc2nnc(-c3ccco3)n2CC2CCCO2)cc1 (stereo unspecified) | ? | 3.0% | -0.1% | 26.6% | -10.9 | 2.9%
Cc1ccc(S(=O)(=O)c2[nH]c(-c3ccccc3)nc2SCC(=O)O)cc1 | 21.1% | -18.0% | -24.7% | 6.4% | · | ·
CCCCCCCCCCCCCCCC(=O)N[C@@H](COP(=O)(O)O)C(=O)O | · | · | 26.7µM*! | · | · | ·
